Bioassay records from PubChem BioAssay.
Sampled rows, rich in hits. Any-hit rate of the full collection: about 1.8%.
GRK2 inh: inhibitors of human GRK2 displacing RNA aptamer | P25098 | bead flow cytometry, FAM-aptamer displacement from GRK2 | inhibition of aptamer binding, % at 10 µM | hit rate 0.59% among 330,000 | AID 488847;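 active = inhibition of aptamer binding above 40%, roughly 3 SD of noise, on plates passing a quality check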;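 also: median bead fluorescence of bound FAM aptamer so fluorescent compounds give negative values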
Target sequence (P25098 whole entry, looked up): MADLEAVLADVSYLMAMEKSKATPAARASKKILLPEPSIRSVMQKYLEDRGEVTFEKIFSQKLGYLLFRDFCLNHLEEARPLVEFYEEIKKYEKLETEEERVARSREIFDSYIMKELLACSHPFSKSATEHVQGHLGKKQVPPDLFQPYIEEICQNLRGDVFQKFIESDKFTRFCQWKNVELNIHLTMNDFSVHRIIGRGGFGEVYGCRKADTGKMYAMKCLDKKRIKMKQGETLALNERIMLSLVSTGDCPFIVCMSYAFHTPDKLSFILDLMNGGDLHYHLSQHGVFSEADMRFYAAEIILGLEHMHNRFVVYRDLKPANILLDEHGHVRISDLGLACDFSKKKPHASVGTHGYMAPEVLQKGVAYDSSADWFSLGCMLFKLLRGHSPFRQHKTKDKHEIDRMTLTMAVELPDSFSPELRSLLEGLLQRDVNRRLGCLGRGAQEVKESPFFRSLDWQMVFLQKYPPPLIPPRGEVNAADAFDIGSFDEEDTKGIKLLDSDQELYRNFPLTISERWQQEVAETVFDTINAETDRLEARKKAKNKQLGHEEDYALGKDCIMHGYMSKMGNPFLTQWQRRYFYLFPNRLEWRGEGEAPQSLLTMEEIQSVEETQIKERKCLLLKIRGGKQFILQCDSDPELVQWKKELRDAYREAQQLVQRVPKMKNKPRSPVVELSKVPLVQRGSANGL
HDAC3 inh: inhibitors of human histone deacetylase 3; O15379; recombinant HDAC3, fluorogenic peptide/trypsin coupled, fluorescence; inhibition, % at 8.3 µM; hit rate 0.15% among 320,000; in the data active = inhibition above about 26%, passing the limit was not always enough
Cardio protect: modulators protecting cardiomyocytes from myocardial damage. AID 588492. hit rate 0.63% among 360,000. protection from H2O2 cell death, % at 20 µM. H9c2 cardiomyocytes, H2O2 injury protection, ATPLite, 2 h;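 active = compounds giving at least 50% protection of heart cells from peroxide-induced death in the single-dose screen, raw or plate-pattern-corrected value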;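 also: 0% = DMSO wells with peroxide and 100% = DMSO wells without peroxide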
Neddyl block: blocks human cullin neddylation; P61081+Q13564; TR-FRET cullin neddylation, biochemical; inhibition, % at 25 µM; hit rate 0.58% among 360,000; AID 651699; in the data active = inhibition above about 36%
GRK2 CP1: confirmation of human GRK2 inhibitors displacing RNA aptamer | shares compounds with GRK2 inh | bead-bound GRK2, FAM-aptamer displacement, flow cytometry | aptamer displacement, % at 10 µM | hit rate 4% among 2,000;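 active = aptamer displacement above 40%, near three times the noise of non-fluorescent compounds, on plates passing quality checks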;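 also: negative values mostly reflect intrinsic compound fluorescence rather than true enhancement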
FAM quench CP1: counter-screen for GRK2 aptamer inhibitors: fluorescent aptamer quenchers. shares compounds with GRK2 inh. Carboxyfluorescein RNA aptamer on beads, flow cytometry quenching; stronger effect = lower value. fluorescence response (% of DMSO), % at 10 µM. 2,000 tested, under 10 active. AID 504580;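 active = compounds that quench the bead-bound fluorescent RNA probe, cutting fluorescence to under half of the solvent control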;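 also: counterscreen run without GRK2 so only probe quenching by compound is measured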
GRK2 CP2: human GRK2 inhibition confirmation, cherry pick 2. 360 tested, under 10 active. bead-bound GRK2, FAM-aptamer displacement, flow cytometry. inhibition of aptamer binding, % at 10 µM. shares compounds with GRK2 inh. AID 504782;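 active = inhibition of aptamer binding above 40%, about triple the noise seen with nonglowing compounds, on plates passing quality control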;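 also: negative values mostly come from compounds that fluoresce themselves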
FAM quench SP: aptamer fluorescence quenching in GRK2 counter-screen; shares compounds with GRK2 inh; carboxyfluorescein RNA aptamer beads, flow cytometry quenching; stronger effect = lower value; fluorescence response vs DMSO, % at 10 µM; 360 tested, under 10 active; AID 588494;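 active = response vs DMSO under 50%, meaning signal dropped by over half, treated as fluorescence quencher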;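 also: labelled aptamer on streptavidin beads without GRK2 as a quench counter-screen; 100% = bead fluorescence of DMSO wells and lower means quenching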
Active calls of the source: *; i = inactive; x = no result given.

SMILES | GRK2 inh | HDAC3 inh | Cardio protect | Neddyl block | GRK2 CP1 | FAM quench CP1 | others
COC(=O)Cn1c(CN2CCOCC2)nc2c1c(=O)[nH]c(=O)n2C | 34.0 | -2.3 | 22.9 | -7.7 | -1.7 | 99.8
O=C(CCCn1c(=S)[nH]c2ccccc2c1=O)N1CCN(c2cccc(Cl)c2)CC1 | 0.0 | -1.7 | 6.4 | -34.0 | -2.9 | 92.7
C=CCC[C@H](Cc1ccc(F)cc1)C(=O)OC[C@@H](Cc1c[nH]c2ccccc12)NC(=O)[C@H](CC=C)CC(=O)N(CCO)Cc1ccccc1 | 28.0 | -0.6 | -10.5 | -10.1 | x | x
COc1ccc(C(=O)N(C)c2ccccc2C(=O)NCCc2ccccc2)cc1 | 0.0 | -1.1 | 1.8 | 6.9 | x | x
CCC/C(O)=C1\C(=O)CC(c2ccccc2)CC1=NCCc1c(C)[nH]c2ccc(C)cc12 (stereo not drawn) | 1.0 | 6.2 | -1.9 | 12.8 | x | x
OCC1CCCN(Cc2cn(Cc3ccccc3)nc2-c2cc3ccccc3o2)C1 (stereo not drawn) | 0.0 | 0.1 | -2.6 | 0.4 | x | x
NS(=O)(=O)c1ccc(NC(=O)CSC2=NC(=O)C(c3ccccc3)C(=O)N2)cc1 (stereo not drawn) | 100.0* | 0.1 | 2.3 | 2.4 | -0.9 | 100.6
Cc1cc(=O)oc2cc(OCC(=O)N/N=C/c3cc([N+](=O)[O-])ccc3O)ccc12 | 75.0* | -4.5 | 55.1* | -14.3 | -2.1 | 98.5
COc1cc(C(=O)NCCOc2ccc(F)cc2)c(Br)c(OC)c1OC | 1.0 | 1.3 | 5.2 | 3.0 | x | x
CC(=O)N(c1ccc2oc(=O)sc2c1)S(=O)(=O)c1ccc(C(=O)O)cc1 | 0.0 | -2.5 | -0.8 | -6.7 | x | x
COc1ccc(NC(=O)Cc2nnc(SCC(=O)NC3CCCCC3C)n2C)cc1 (stereo not drawn) | 0.0 | 1.7 | -6.3 | -4.8 | x | x
Cc1ccc(S(=O)(=O)N2C[C@]3(O)C[C@@H]4C(=O)N(c5ccccc5)C(=O)[C@@H]4C[C@]3(OC(=O)NC3CCCC3)C2)cc1 | x | x | -4.6 | -3.9 | x | x
CCOC(=O)c1[nH]c2ccccc2c1NC(=O)c1cc(OC)c(OC)c(OC)c1 | 0.0 | 6.1 | 5.4 | -3.9 | x | x
CCOc1ccc(OCCCC(=O)N(C)CC(=O)Nc2ccccc2Br)cc1 | 46.0* | 1.0 | 1.6 | 0.8 | -2.0 | 105.8
CCOC(=O)C1=CN(Cc2cccc(-c3ccc(Cl)nc3)c2)S(=O)(=O)N(C)C1C (stereo not drawn) | 0.0 | x | -7.5 | 3.6 | x | x
COc1ccc(NC(=O)c2nc3nc(C)cc(C(F)F)n3n2)cc1OC | 1.0 | 4.3 | -13.2 | 0.9 | x | x
Cc1cccc(NC(=O)c2csnn2)n1 | 34.0 | -0.7 | 14.9 | 3.2 | -3.2 | 98.4
COc1ccc(-c2nc3ccccc3c(=O)[nH]2)cc1 | 0.0 | -1.9 | -3.8 | -78.8 | x | x
OCCc1ccccc1 | 20.0 | -2.2 | x | x | -1.6 | 98.9
CCOC(=O)Cn1c(=NC(=O)C(C)(C)C)sc2cc([N+](=O)[O-])ccc21 | 52.0* | -4.2 | -2.6 | -13.2 | x | x | GRK2 CP2=-20.7;FAM quench SP=102.0
CSc1ccc(C2CC(=O)Nc3c2c(=O)n(C)c(=O)n3C)cc1 (stereo not drawn) | 85.0* | 2.0 | 19.6 | 3.5 | 1.1 | 97.7
COc1ccc(-c2sc3cc(OC)c(OC)cc3c2C#CC2(O)CCCCC2)cc1 | 83.0* | -4.8 | 1.0 | x | -3.0 | 96.4
COc1ccc(CC(=O)NCc2ccc3c(c2)cc(C)n3C)cc1 | 67.0* | -2.1 | 7.4 | -135.4 | -1.9 | 94.7
CC1(C)CC(=O)C2=C(C1)N(c1ccc(F)cc1)C(=O)C2(NC(=O)c1ccccc1F)C(F)(F)F (stereo not drawn) | 0.0 | 6.3 | 5.6 | 1.7 | x | x
O=C(CNC(=O)c1ccc(Cl)cc1Cl)OCC(=O)N1CCCC1 | 56.0* | -6.7 | -2.9 | -13.0 | 1.0 | 98.7
CCCc1c(C)[nH]c2ccc(NC(C)=O)cc2c1=O | 74.0* | -2.6 | 4.2 | 11.0 | 0.3 | 109.9
CCOC(=O)c1c(NC(=O)CSc2nc3ccccc3c(=O)n2-c2ccc(F)cc2)sc(C(C)=O)c1C | 73.0* | 2.9 | 0.5 | i | -3.4 | 103.2
COc1ccc(OCC(=O)N2CCN(c3nnc(-c4ccc(C)cc4)c4ccccc34)CC2)cc1 | 54.0* | 11.3 | 0.0 | -12.4 | 0.7 | 91.2
Cc1cccc(N2CC(C(=O)Nc3ccccc3N3CCOCC3)CC2=O)c1C (stereo not drawn) | 32.0 | 4.2 | 8.0 | -4.3 | 1.2 | 100.4
